Assay results from PubChem BioAssay AID1637 (Sanford-Burnham Center for Chemical Genomics, 2009).
The whole screen tested about 3,700 compounds, of which fewer than 10 were called active. Not all results are given here. Values without a mark were called inactive. How the calls were made is not given here.

Test: NMR binding screen, influenza A RNA promoter, Kd (AID 1637)
Conditions: NMR binding to influenza A RNA promoter

Structure (SMILES) | Kd
Cc1ccccc1NC(=O)CC1NCCNC1=O (stereo not given) | > 4 mM
CC(C)(C)CC(=O)NNC(=O)c1cnccn1 | > 4 mM
O=c1[nH]cc(NCc2ccco2)c(=O)[nH]1 | > 4 mM
Cn1nnc2cc(C(=O)Nc3cccnc3)ccc21 | > 4 mM
CS(=O)(=O)N1CCN(C(=O)Cc2cccs2)CC1 | > 4 mM
CC(=O)c1cccc(N=C2NC(=O)CS2)c1 | > 4 mM
O=C(NN1CCOCC1)c1ccccc1F | > 4 mM
Cn1ccnc1C(O)c1ccccc1 (stereo not given) | > 4 mM
NC(C(=O)O)C(O)c1ccccc1 (stereo not given) | > 4 mM
CN1C(=O)C2CC=C(Cl)CC2C1=O (stereo not given) | > 4 mM
CNC(=O)CC1Sc2ccccc2NC1=O (stereo not given) | > 4 mM
COC(=O)c1nc(-c2ccccc2)oc1N(C)C | > 4 mM
NC1=NC(=O)/C(=C/c2ccccc2[N+](=O)[O-])S1 | > 4 mM
C(=N\c1nccs1)/c1cccnc1 | > 4 mM
NC(=S)NC(=O)CN1C(=O)c2ccccc2C1=O | > 4 mM
CN(C)c1nc(N2CCOCC2)c2cnn(C)c2n1 | > 4 mM
O=P(c1ccccc1)(c1ccccc1)C1CCOCC1 | > 4 mM
NC(=O)C1CCN(S(=O)(=O)c2ccccc2)CC1 | > 4 mM
O=S1(=O)NC(=NCc2ccco2)c2ccccc21 | > 4 mM
O=C(NCc1cccs1)c1ccc2c(c1)OCCO2 | > 4 mM
O=C(NCc1ccccc1Br)c1ccco1 | > 4 mM
NCc1csc(-c2ccccc2)n1 | > 4 mM

Structure (SMILES) | Kd
CS/C(N)=C\C(C)=O | > 4 mM
CC(=O)N1CCN(S(=O)(=O)c2ccccc2)CC1 | > 4 mM
NC(=O)CC(=O)NC12CC3CC(CC(C3)C1)C2 | > 4 mM
COc1ccc(-c2c(OC)c3c(OC)c4c(cc3oc2=O)OC(C)(C)C=C4)cc1 | > 4 mM
CC1=NN(c2ccc(C)cc2)C(=O)C1 | > 4 mM
c1ccc(CCN2CCN(CCc3ccccn3)CC2)nc1 | > 4 mM
C=C(C)[C@@H]1CC[C@]2(CO)CC[C@]3(C)[C@H](CCC4[C@@]5(C)CC[C@H](O)C(C)(C)C5CC[C@]43C)C12 (stereo not given in full) | > 4 mM
Nc1cccc(NC(=O)c2cccs2)c1 | > 4 mM
O=C(NCc1ccc2c(c1)OCO2)c1cccs1 | > 4 mM
CS(=O)(=O)NC1CCN(Cc2ccccc2)CC1 | > 4 mM
CN(C)S(=O)(=O)NCc1ccc2c(c1)OCO2 | > 4 mM
O=c1c2ccccc2oc2ccc(O)cc12 | > 4 mM
Cn1c(O)c(/C=C2\C=CC=N2)c(=O)[nH]c1=O | > 4 mM
CC(=O)Nc1cccc(NC(=O)c2cccnc2)c1 | > 4 mM
Cc1cc(C)n(S(=O)(=O)c2cc(C)c(C)cc2C)n1 | > 4 mM
O=C1CNc2cc(C(=O)O)ccc2N1 | > 4 mM
O=C1NC(=S)S/C1=C/c1ccncc1 | > 4 mM
Nc1nc(-c2ccc(O)cc2)cs1 | > 4 mM
Nc1ncnc(NCc2cccnc2)c1[N+](=O)[O-] | > 4 mM
COc1ccc(-c2coc3c(OC)c(OC)cc(OC)c3c2=O)cc1 | > 4 mM
Cc1cc(=O)n2ncn(Cc3ccccc3)c2n1 | > 4 mM
CC(=O)NC(NC(C)=O)c1ccccc1 | > 4 mM

Structure (SMILES) | Kd
c1cnc(N2CCNCC2)nc1 | > 4 mM
CSc1nc(=O)[nH]c2c1CCC2 | > 4 mM
COCCn1c(C)cc(O)cc1=O | > 4 mM
Cc1cc(OC(=O)c2ccco2)c([N+](=O)[O-])c(=O)[nH]1 | > 4 mM
COc1cccc(N2CCNCC2)c1 | > 4 mM
NCc1c[nH]c2ccccc12 | > 4 mM
CNS(=O)(=O)c1cccs1 | > 4 mM
Nc1cc(=O)[nH]c(=O)n1Cc1ccco1 | > 4 mM
CC(=O)Nc1cc(C(N)=O)cc(C(N)=O)c1 | > 4 mM
COc1cc(OC)c2c(=O)c(OC)c(-c3ccc(OC)c(OC)c3)oc2c1 | > 4 mM
Cc1ccccc1NC(=O)C1CC(=O)N=C(N)S1 (stereo not given) | > 4 mM
S=C(c1ccc(N2CCOCC2)cc1)N1CCOCC1 | > 4 mM
CCCN1CCC(N2CCC(O)CC2)CC1 | > 4 mM
CCn1nnc(NC(=O)c2ccccc2Br)n1 | > 4 mM
CNC(=O)c1cc(C)c(-c2ccccc2)s1 | > 4 mM
COc1cc2nc(N3CCNCC3)nc(N)c2cc1OC | 0.078 mM (active)
O=C1c2cccnc2C(=O)N1Cc1ccc2c(c1)OCO2 | > 4 mM
Cc1nn(C)c(Cl)c1C(O)c1c(C)nn(C)c1Cl | > 4 mM
CC1=NNC(=O)C1CCc1ccncc1 (stereo not given) | > 4 mM
CC1(C)CC2(C)N(N)C(=O)CN2C(=S)N1 (stereo not given) | > 4 mM
C[C@@H]1OC(O[C@H]2[C@H](OC(=O)[C@]34CCC(C)(C)CC3C3=CCC5[C@@]6(C)CC[C@H](OC7O[C@@H](C)[C@H](O[C@@H]8OC[C@@H](O)[C@H](O)[C@H]8O)[C@@H](O)[C@H]7O)C(C)(C)C6CC[C@@]5(C)[C@]3(C)CC4O)OC[C@H](O)[C@H]2O)[C@H](O)[C@H](O)[C@H]1O[C@@H]1O[C@H](CO)[C@@H](O)[C@H](O)[C@H]1O (stereo not given in full) | > 4 mM
COC(=O)c1ccc2nc[nH]c2c1 | > 4 mM

Structure (SMILES) | Kd
O=C1NC(=O)/C(=C\c2ccncc2)S1 | > 4 mM
CSc1ncc(C(=O)O)n1Cc1ccccc1 | > 4 mM
NCc1ccc(-c2ccccn2)s1 | > 4 mM
COc1cc(/C=C2/NC(=S)NC2=O)cc(Cl)c1O | > 4 mM
CCSc1nc(N)c(NC(=O)c2ccco2)c(=O)[nH]1 | > 4 mM
COc1cc(C)c(S(=O)(=O)N2CCN(C)CC2)cc1C | > 4 mM
CC1(C)Cc2nc(N3CCOCC3)c(C#N)cc2CO1 | > 4 mM
NC(=O)c1ccc(NC(=O)C2CC2)cc1 | > 4 mM
Cc1oc(-c2ccccc2)cc1C(=O)O | > 4 mM
CN1C(=O)/C(=C/c2ccc(O)cc2O)SC1=S | > 4 mM
CN1CCN(CC(=O)N2CCc3ccccc32)CC1 | > 4 mM
O=C1CSC(=Nc2ccccc2[N+](=O)[O-])N1 | > 4 mM
COc1ccc(/C=C2\SC(N)=NC2=O)cc1 | > 4 mM
Cc1ccc(-c2nn3c(C)nnc3s2)cc1N | > 4 mM
Cc1ccc(S(=O)(=O)CC(=O)N(C)C)cc1 | > 4 mM
O=S(=O)(O)c1cc[n+]([O-])cc1 | > 4 mM
Cc1nc2ccccc2c(=O)[nH]1 | > 4 mM
CN1CCC(N2CCOCC2)CC1 | > 4 mM
Cc1ccccc1C(=O)Nn1cnnc1 | > 4 mM
